# Measurements from ChEMBL document CHEMBL3988442, “University of Dundee, Small-Polar-MMV Screening Library” (2021).
# Among all 69,000 compounds or so, about 950 (1.4%) showed an effect of 50% or more. Shown is part of a subset that was picked to be rich in strong results.
# System: Mycobacterium tuberculosis
# Test: Cornell M. t heat shock assay; further: in the data most compounds retested in dose-response had high values
# Format: functional, organism-based
# Set-up: dose or concentration left out as unconfirmed
row,Compound,Percent Effect
1,FC1(F)CCN(Cc2cccnc2)CC12CCN(c1ccccc1)C2.O=C(O)C(F)(F)F.O=C(O)C(F)(F)F.O=C(O)C(F)(F)F (stereo not given),107.1%
2,CCc1c(C)sc(NC(=O)CN2CCN(CC)CC2)c1C(=O)OC,103.2%
3,CNC(=O)CN1CCOCC2(CN(CCC(F)(F)F)CCO2)C1.O=C(O)C(F)(F)F.O=C(O)C(F)(F)F (stereo not given),-25.1%
4,CCCS(=O)(=O)N1CC(=O)N(Cc2ccccc2OC)CC(O)C1 (stereo not given),56.43%
5,OCCOc1cc(F)ccc1NCc1cccc(F)c1F,-41.85%
6,Cc1nc(C2CCNC2)nc2c1CCC(=O)N2CC(C)C.Cl (stereo not given),-0.8245%
7,CCC(=O)NCC(=O)NCC1CCN(c2cc(Cl)ccc2C)C1 (stereo not given),-4.009%
8,Cc1ccc(C(=O)N2CCC3(CC2)CN(c2ccccn2)CCO3)cc1.O=C(O)C(F)(F)F,-9.264%
9,Cc1nn(C)cc1CN1CCc2c(nc(-c3ccccn3)[nH]c2=O)C1,2.88%
10,CCO[C@H]1CN(CC2CCOCC2)[C@@H]2CCCO[C@H]12.O=C(O)C(F)(F)F,43.93%
11,Cc1oc(-c2nc(C#N)c(NC(C)(C)C)o2)cc1S(=O)(=O)N1CCCC1,1.248%
12,CC(C)N1CCCCC1c1nc(N(C)C)ncc1I.Cl (stereo not given),-21.57%
13,O=C(O)C(F)(F)F.O=C1COC2(CCN(c3ncccn3)CC2)CN1,-4.23%
14,Cc1[nH]/c(=N\C(=O)c2csc(NCC(C)C)n2)sc1C,103.2%
15,Cc1cccc(CN2CC[C@H]3O[C@H](C(=O)Nc4cnccn4)CC[C@H]32)n1.O=C(O)C(F)(F)F.O=C(O)C(F)(F)F,-10.98%
16,O=C(O)C(F)(F)F.O=C(O)C(F)(F)F.O=C(c1cccnc1)N1CCC2(CC1)COC(COc1ccccn1)C2 (stereo not given),-16.52%
17,O=C(O)C(F)(F)F.O=C(O)C(F)(F)F.O=C(c1c[nH]cn1)N1CCC(F)(F)C2(CCN(c3ccccn3)C2)C1 (stereo not given),6.804%
18,c1ccc(-c2nc(CN3CCOC(Cn4cccn4)C3)no2)cc1 (stereo not given),2.98%
19,Cc1csc(CN2C[C@@H]3COC[C@]3(COCC(=O)N(C)C)C2)n1.O=C(O)C(F)(F)F,-22.07%
20,Cc1nc(N2CCOCC2)nc2c1CCN(Cc1ccsc1)CC2.O=C(O)C(F)(F)F,3.426%
21,O=C(O)C(F)(F)F.O=C(O)C(F)(F)F.O=C(O)C(F)(F)F.c1cc(CN2CCN3C[C@H](Oc4cncnc4)C[C@H]3C2)ccn1,11.96%
22,O=C(O)C(F)(F)F.c1cnc(N2CCC3(CCCN(Cc4ccncc4)C3)CC2)nc1,-2.214%
23,CC1=N[C@@]2(CC[C@@H]3CNC[C@@H]32)C(=O)N1CC(C)C.O=C(O)C(F)(F)F,-9.466%
24,CCc1cnc(N)nc1NCc1ccc(OC)cc1OC,-28.22%
25,Cc1noc(C)c1CN1CCC2(CC1)NC(=O)CC2c1ccccc1.O=C(O)C(F)(F)F (stereo not given),5.51%
